Screening results (PubChem)
Rows were chosen to be rich in hits. Some 6.7% of all compounds tested hit in one or more screens of this group.
T cruzi growth-1: blocks T. cruzi growth in NIH3T3 culture; inhibition, % at 8.34 µM; AID 624255; T. cruzi beta-gal in NIH3T3, GalScreen luminescence, 90 h; 77,000 compounds, 5.9% hits;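 active = mean inhibition above about 93%, with at least 55% of replicates each passing it, limit read from the data, passing the limit was not always enough; inconclusive = only one of those two conditions holds; inactive = neither condition holds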
Pf Dd2 inh: blocks growth of Plasmodium falciparum Dd2 parasites. P. falciparum Dd2 growth, SYBR Green, 72 h; stronger effect = lower value. activity change, % at 10 µM. 94,000 compounds, 2.3% hits. AID 1159554; in the data active = activity change below about -80%; inconclusive = no clear call, values can overlap the other calls
C diff growth: blocks growth of Clostridium difficile; Clostridium difficile clinical isolate growth, OD600, 24 h; stronger effect = lower value; growth activity, negative = inhibition, % at 16 µg/mL (by protocol); 86,000 compounds, 0.25% hits;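 active = mean growth activity at or below -80% and every replicate also at or below -80%; inconclusive = mean at or below -80% but some replicate above -80%; inactive = mean growth activity above -80%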;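 also: 0% = DMSO wells and -100% = levofloxacin 16 µg/mL wells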
T cruzi growth-2: Trypanosoma cruzi proliferation inhibition; inhibition, % at 8.35 µM; 5,600 compounds, 72% hits; T. cruzi beta-gal in NIH3T3, GalScreen luminescence, 90 h; shares compounds with T cruzi growth-1;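 active = mean replicate inhibition above about 95% and at least 55% of replicates individually reaching it, limit read from the data; inconclusive = only one of the two criteria is met; inactive = neither criterion is met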
T cruzi growth-3: Trypanosoma cruzi proliferation inhibition | AID 651740 | T. cruzi beta-gal in NIH3T3, GalScreen luminescence, 90 h | inhibition, % at 2.09 µM | shares compounds with T cruzi growth-1 | 5,600 compounds, 21% hits;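 active = mean inhibition above about 95%, with at least 55% of replicates also reaching it, limit read from the data; inconclusive = meets just one of the two conditions; inactive = meets neither condition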;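 also: plate controls were neutral control median for no effect and positive control median for full effect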
3T3 cytotox: NIH/3T3 (mouse) viability loss. shares compounds with T cruzi growth-1. NIH/3T3 viability, CellTiter-Glo ATP luminescence, 90 h. cytotoxicity (signal decrease), % at 8.35 µM. 5,600 compounds, 14% hits. AID 651742;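 active = mean signal decrease across replicates above about 35% based on untreated-well scatter, with enough replicates individually passing, limit read from the data; inconclusive = no rule stated though some were filed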;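 also: 0% = median of neutral control wells and 100% = median of positive control wells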
3T3 cytotox 2: kills mouse NIH/3T3 fibroblasts. shares compounds with T cruzi growth-1. NIH/3T3 viability, CellTiter-Glo ATP luminescence, 90 h. inhibition, % at 24.9 µM. 5,600 compounds, 56% hits;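 active = mean loss of cell viability signal at or above a set limit, and enough replicates individually reaching it; inconclusive = meets only the mean limit or only the replicate share; inactive = meets neither condition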;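 also: 0% = median of neutral control wells and 100% = median of positive control wells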
The depositor's hits bear a star; ? = inconclusive; · = no result given.

SMILES | T cruzi growth-1 | Pf Dd2 inh | C diff growth | T cruzi growth-2 | T cruzi growth-3 | 3T3 cytotox | 3T3 cytotox 2
O=C(CN1CCOCC1)N1CCCCN2[C@H](CO)[C@H](c3ccc(/C=C/c4ccccc4)cc3)[C@@H]2C1 | 106* | -9 | -12 | 108* | 86 | 40* | 41*
Cc1cccc(CN(C)C[C@@H]2Oc3ncc(-c4cc5ccccc5o4)cc3C(=O)N([C@H](C)CO)C[C@@H]2C)c1 | 99* | -63 | 21 | 106* | 77 | 44* | 104*
C[C@@H]1CN([C@H](C)CO)C(=O)c2cccc(NC(=O)c3cnccn3)c2O[C@@H]1CN(C)Cc1ccc(Cl)c(Cl)c1 | 68 | -19 | 16 | · | · | · | ·
O=C(c1cccc(F)c1)N1CCCCN2[C@H](C1)[C@@H](c1ccc(-c3ccccc3)cc1)[C@@H]2CO | 62 | 21 | 9 | · | · | · | ·
C[C@@H]1CCCCO[C@@H](CN(C)Cc2ccncc2)[C@@H](C)CN([C@H](C)CO)C(=O)c2cc(NC(=O)c3ccncc3)ccc2O1 | 31 | 59 | 5 | · | · | · | ·
C/C=C/c1ccccc1[C@H]1[C@@H](CO)N(C(=O)Nc2ccccc2F)[C@H]1C#N | · | 2 | 16 | · | · | · | ·
O=C(C1CCC1)N1CC[C@H]2[C@H](CO)Nc3ccc(C4=CCCCC4)cc3[C@H]21 | · | -36 | -4 | · | · | · | ·
CCC(=O)N1CC[C@@H]2[C@H]1c1cc(-c3ccc(C#N)cc3)ccc1N(C)[C@H]2CO | 81 | 18 | 1 | · | · | · | ·
COc1ccc(S(=O)(=O)N(C)C[C@@H]2Oc3cc(-c4ccccc4OC)ccc3S(=O)(=O)N([C@H](C)CO)C[C@@H]2C)cc1 | 127* | -50 | 6 | 110* | 82 | 32 | 63*
C[C@@H]1CN([C@H](C)CO)S(=O)(=O)c2ccc(C3=CCCCC3)cc2O[C@@H]1CN(C)C(=O)C1CCCCC1 | 127* | -47 | -11 | 96* | 92 | 30 | 102*
CC(C)NC(=O)N1[C@@H](C#N)[C@H](c2ccc(C#CC3CCCCC3)cc2)[C@@H]1CO | 100* | -37 | -13 | 105* | 73 | 3 | 62*
C[C@@H]1CN([C@@H](C)CO)C(=O)Cc2cc(NC(=O)Nc3ccc(C(F)(F)F)cc3)ccc2O[C@H]1CN(C)Cc1ccc2c(c1)OCO2 | 93 | -73 | 40 | · | · | · | ·
C[C@H](CO)N1C[C@H](C)[C@@H](CN(C)C(=O)Nc2ccc(C(F)(F)F)cc2)OCCCC[C@H](C)Oc2ccc(NC(=O)Nc3ccc(C(F)(F)F)cc3)cc2C1=O | 112* | -75 | 1 | 112* | 109* | -8 | 1
C[C@H](CO)N1C[C@H](C)[C@@H](CN(C)Cc2cccc(F)c2)OCc2ccccc2-c2c(n(C)c3ccccc23)C1=O | · | -65 | 22 | · | · | · | ·
CN(C)C(=O)c1ccc(-c2ccc3c(c2)[C@@H]2[C@@H](CCN2Cc2ccc4c(c2)OCO4)[C@H](CO)N3)cc1 | 40 | -54 | 4 | · | · | · | ·
C[C@@H]1CCCCO[C@H](CN(C)S(=O)(=O)c2cn(C)cn2)[C@@H](C)CN([C@H](C)CO)C(=O)c2cc(NC(=O)Nc3ccc(C(F)(F)F)cc3)ccc2O1 | -3 | -27 | 4 | · | · | · | ·
C[C@H](C(=O)N(C)C[C@H]1OCc2ccccc2-c2c(n(C)c3ccccc23)C(=O)N([C@@H](C)CO)C[C@H]1C)c1ccccc1 | · | -78 | 0 | · | · | · | ·
C[C@H]1CN([C@@H](C)CO)C(=O)c2cc(NC(=O)NC3CCCCC3)ccc2O[C@@H]1CN(C)Cc1ccc(-c2ccccc2)cc1 | -75 | -1 | 8 | · | · | · | ·
C[C@@H]1CCCCO[C@H](CN(C)C(=O)Nc2ccc(F)cc2)[C@H](C)CN([C@@H](C)CO)C(=O)c2cc(NC(=O)C3CCCCC3)ccc2O1 | ? | -75 | 6 | 97* | 48 | -2 | 18
CCNC(=O)C[C@@H]1CC[C@H]2[C@@H](COc3ccc(NC(=O)Nc4cccc(F)c4)cc3C(=O)N2C)O1 | -5 | -4 | 2 | · | · | · | ·
C[C@H](CO)N1C[C@H](C)[C@H](CN(C)Cc2ccc3c(c2)OCO3)Oc2cc(-c3cccc(C(=O)N(C)C)c3)ccc2S1(=O)=O | · | -61 | 1 | · | · | · | ·
COc1ccccc1-c1ccc([C@@H]2[C@@H](C#N)N(C(=O)C3CC3)[C@@H]2CO)cc1 | 104* | 21 | 2 | 37 | -11 | -8 | 12
C[C@@H]1CCCCO[C@@H](CN(C)S(=O)(=O)c2ccc(Cl)cc2)[C@H](C)CN([C@@H](C)CO)C(=O)c2cc(NS(=O)(=O)c3cccs3)ccc2O1 | 102* | · | -9 | 105* | 83 | 21 | -2
O=C(C[C@@H]1C=C[C@@H](NS(=O)(=O)c2cccc(F)c2)[C@H](CO)O1)N1CCCCC1 | 14 | 0 | -5 | · | · | · | ·
C[C@@H](NC(=O)C[C@H]1C=C[C@H](NC(=O)C2CC2)[C@@H](CO)O1)c1ccccc1 | · | 10 | 3 | · | · | · | ·
SMILES | T cruzi growth-1 | Pf Dd2 inh | C diff growth | T cruzi growth-2 | T cruzi growth-3 | 3T3 cytotox | 3T3 cytotox 2
Cc1noc(C)c1S(=O)(=O)N(C)C[C@H]1OCCCC[C@@H](C)Oc2ccc(NC(=O)Nc3ccc(F)cc3)cc2C(=O)N([C@H](C)CO)C[C@@H]1C | 9 | -5 | -7 | · | · | · | ·
C[C@H]1CCCCO[C@@H](CN(C)Cc2ccncc2)[C@@H](C)CN([C@@H](C)CO)C(=O)c2cc(NC(=O)c3ccccc3)ccc2O1 | -42 | · | 0 | · | · | · | ·
CN1C(=O)c2cc(NC(=O)c3cnccn3)ccc2OC[C@@H]2O[C@@H](CC(=O)N[C@@H]3CCN(Cc4ccccc4)C3)CC[C@H]21 | 101* | -18 | -2 | 101* | 48 | 0 | -8
C/C=C/c1ccc2c(c1)O[C@H](CN(C)Cc1cccc(F)c1)[C@@H](C)CN([C@@H](C)CO)S2(=O)=O | · | -20 | 28 | · | · | · | ·
C/C=C/c1ccc2c(c1)O[C@H](CN(C)Cc1ccc(F)cc1)[C@@H](C)CN([C@@H](C)CO)S2(=O)=O | 117* | -6 | 31 | ? | 89 | 8 | 104*
CCC(=O)N(CC1CCC1)C[C@H]1[C@H](c2ccccc2)[C@@H](CO)N1C(C)=O | 73 | -6 | -7 | · | · | · | ·
O=C(C1CCC1)N1CC(=O)N2[C@H](CO)[C@@H](c3ccc(C#Cc4cccc(F)c4)cc3)[C@H]2C1 | · | 4 | -21 | · | · | · | ·
C[C@H]1CCCCO[C@H](CN(C)S(=O)(=O)c2ccc(Cl)cc2)[C@@H](C)CN([C@@H](C)CO)C(=O)c2cc(NC(=O)Nc3ccc(C(F)(F)F)cc3)ccc2O1 | 75 | -72 | 1 | · | · | · | ·
COc1cccc(-c2ccc3c(c2)[C@H]2[C@H](CCN2C(=O)Cc2ccncc2)[C@H](CO)N3)c1 | 104* | -76 | · | 95 | 62 | 4 | 15
CCCNC(=O)N(C)C[C@H]1Oc2cc(C#CCN(C)C)ccc2S(=O)(=O)N([C@@H](C)CO)C[C@@H]1C | ? | -4 | -4 | 88 | 36 | -24 | -20
